The structures appear in SMILES notation. Out of some 68,000 compounds screened, about 2,700 (4%) showed an effect of 50% or more. Shown is part of a subset that was picked to be rich in strong results.

In this assay the test system is Plasmodium berghei. Kind of assay: Screen against P. berghei liver stage (PbLuc), transformed with Luciferase, at 2uM. It is filed as functional, HepG2. The following applies: tested at 2 uM.
For the compound `COc1ccccc1OCCN1CCC(N2CCNC2=O)CC1`, the INHIBITION was found to be 3.86%.
For the compound `Fc1ccc(CN2CCC(c3n[nH]c4ncccc34)CC2)cc1F`, the INHIBITION amounted to 19.51%.
To `FC(F)(F)c1nc(NC2CCCCC2)c2ccccc2n1` belongs 52.43%.
To `O=S(=O)(NC1=NCN(CCc2cccs2)CN1)c1ccccc1` belongs 18.22%; to `c1ccc(Cc2noc(CN3CCc4cncnc4C3)n2)cc1`, 56.02%; to `Cc1cc(NCCO)nc(-c2ccccc2O)n1`, -4.81%.
To `CC(C)c1nccn1C1CCCN(C(=O)CCc2cscn2)C1` (stereo not given) belongs 21.39%.
As for `O=C(Nc1cc(C(F)(F)F)c[nH]c1=O)c1ccco1`, the INHIBITION is recorded as 56.67%.
`O=C(c1cccc(S(=O)(=O)NCCCn2cccn2)c1)N1CCOCC1`: the INHIBITION is reported as 30.8%.
To `CCn1ncc(Br)c1CN(C)S(=O)(=O)c1ccc(C)cc1` belongs 0.3%; to `O=C(c1ccc(F)cc1F)N1C[C@@H](O)[C@H](N2CCOCC2)C1`, 13.51%.
To `CCOCC1CN(CC2CC2)Cc2nn(C)cc21` (stereo not given) belongs 4.99%.
As for `Cc1nc(CN2CCCC(c3nc(C)n4c(C)c(C)sc34)C2)co1` (stereo not given), the INHIBITION is listed as -12.89%.
To `CCc1nccn1-c1cncc(C2CCCN2)n1` (stereo not given) belongs -21.99%; to `CN(C)CCN1C(=O)CC[C@@H]2[C@H]1CCN2C(=O)c1ccc(C#N)cc1`, 33.35%.
For `CNc1cc2c(nn1)CCN(C(=O)c1ccc3c(c1)OCO3)C2`, the INHIBITION came to 50.18%.
To `CCN1CCN(Cc2coc(-c3cccc(F)c3)n2)CC1` belongs 23.92%.
In the case of `Cn1nc(C2CCNCC2)c2c(C(=O)NC3CC3)cc(C3CC3)nc21` it was 40.28%; in that of `C=C/C=c1\c(=C/C)oc2c(NCc3ccccc3)nc(CC)nc12`, 17.42%.
For the compound `C[C@H](c1ccc(F)cc1)n1c(C2CCC2)n[nH]c1=O`, the INHIBITION is 38.67%.
To `O=C(NCCN1CCOC1=O)c1ccc2sccc2c1` belongs 61.27%.
In the case of `O=C(NCc1cnc2n1CCN(CC1CCOCC1)C2)c1ccno1` it was -14.52%.
In the case of `c1ccc(CN2CCc3ncnc(C4CC4)c3CC2)cc1` it was 14.13%; in that of `Cn1ccnc1CN(CCO)Cc1ccc(C(F)(F)F)cc1`, 9.42%; in that of `CN(C)C(=O)CN(C)C(=O)c1cnc(Cc2ccc(F)cc2)s1`, 52.08%.
As to `O=C(CN1CCC2(CCCN(CCO)C2=O)C1)NCCc1ccccc1` (stereo not given), the INHIBITION turned out to be -27.89%.
To `Cc1ccccc1C1(CNC(=O)CCN2C(=O)CCC2=O)CC1` belongs 26.76%.
To `COCC(=O)NC[C@H]1C[C@@H]2CCN1C[C@@H]2c1cc(-c2cccs2)nn1C` belongs 27.65%.
In the case of `COCCNc1ncc(-c2cc(C)no2)c(-c2ccco2)n1` it was -29.24%; in that of `C1CCC(CN2Cc3nnn(CC4CC4)c3C(COCC3CC3)C2)C1` (stereo not given), -6.19%; in that of `CC(C)N1[C@H](CN2CCCC2)C[C@@H]2CN(C(=O)c3ccoc3)CC[C@@H]21`, 50.32%.
`Cn1nccc1-c1ccc2nc(C3CCNCC3)nn2c1`: the INHIBITION came out at 39.51%.
Take `Cc1noc(C)c1CN1CCOC2(CCCN(c3nncs3)C2)C1` (stereo not given): the INHIBITION was found to be 31.96%.
For `Cc1cc(C)n(CC2(CNC(=O)C(c3ccccc3C)N(C)C)CC2)n1` (stereo not given), the INHIBITION is -14.49%.
To `CC(O)CN1CCC(CN(C)Cc2cc(F)cc3cccnc23)CC1` (stereo not given) belongs -0.44%.
Consider `CN(Cc1cccnc1)CC1CNCc2nccn2C1` (stereo not given), for which the INHIBITION was 37.65%.
Turning to `CN1C[C@@H](NC(=O)c2cc(F)cc(F)c2)C[C@H]1C(=O)NCc1ncc[nH]1`, the INHIBITION turned out to be -7.68%.
To `CN1CCCC[C@@H]2[C@H]1[C@@H](c1ccccc1)CCN2C(=O)c1cccnc1` belongs 51.57%.
To `O=C(CS(=O)(=O)Cc1cc(Cl)c2c(c1)OCCCO2)NCC1CC1` belongs 2.77%; to `CC(C)n1nc2c(cc1=O)CN(CCOc1ccc(C#N)cc1)CC2`, 9.8%; to `Cn1cc(CN2CCCCC2c2ccc(-c3cccc(Cl)c3)nc2)cn1` (stereo not given), 15.59%.
For `CC1CCc2nc(O)c(C(=O)NCCc3cccs3)cc2C1` (stereo not given), the INHIBITION stood at 53.61%.
Take `CN(Cc1nnc(-c2ccco2)o1)C1CCCN(c2cccnn2)C1` (stereo not given): the INHIBITION is reported as 53.03%.
To `CC(C)(O)CCc1ccc(C(=O)NCC2CCCOC2)cc1` (stereo not given) belongs 42.27%.
Consider `O=C(C1CCS(=O)(=O)CC1)N1CCC(Cc2ccc(F)cc2)CC1`, for which the INHIBITION is 9.75%.
In the case of `F[C@@H]1CN(CC2CC2)C[C@@H]1OCc1nc2cnccc2[nH]1` it was 25.94%; in that of `CC(C)c1ccc(S(=O)(=O)Cc2nc(N)nc(N(C)C)n2)cc1`, -25.72%; in that of `CC(NC(=O)Cc1cccs1)(C(N)=O)c1cccc(Cl)c1` (stereo not given), -18.59%.
`COc1c(C2CCCN2C(=O)c2csc(C3CC3)n2)c(C)nn1C` (stereo not given): the INHIBITION was found to be 15.13%.
Take `COc1ccc(Cl)cc1NCC(=O)NCCNc1ncccn1`: the INHIBITION was -5.6%.
In the case of `CC(C)(Cn1cnc(-c2ccccc2)c1-c1ccco1)N1CCOCC1` it was -9.41%; in that of `Cn1cccc1C(=O)N1CCO[C@H]2[C@H](OCc3cccnc3)CC[C@@H]21`, 0.32%; in that of `CC(C)OCCSCc1nnc(-c2cccc(F)c2)o1`, 55.39%.
To `O=C(CC1CC1)N1CCc2ncc(Cn3cncn3)n2CC1` belongs 31.73%; to `CC(=O)N1CC(=O)N(c2cnn(C)c2)CC12CCN(CC1CC1)C2` (stereo not given), -7.82%; to `COCCn1/c(=N\C(=O)CN(C)S(C)(=O)=O)sc2cc(Cl)ccc21`, 52.05%.
With `CC(=O)N1C[C@H]2CC[C@@H](C1)N(S(=O)(=O)c1ccc(F)cc1Cl)C2`, the INHIBITION is reported as -11.81%.
To `Cc1cc(C)nc(N2CCC(NCCSc3nnnn3C)CC2)n1` belongs -25.72%.
With `Cn1cccc1C(=O)N1CCCN(CCCc2ccccc2)CC1`, the INHIBITION is listed as -25.8%.
In the case of `N#Cc1cccnc1N1CCN(C(=O)CCC(=O)c2cccs2)CC1` it was 53.81%; in that of `Cc1ncccc1C(=O)Nc1cccc(Cn2ccccc2=O)c1`, 45.67%.
To `CC(=O)N1CCN(C(=O)c2[nH]nnc2Nc2ccccc2F)CC1` belongs -66.39%.
In the case of `CC(NC1CCN(CCS(C)(=O)=O)CC1)c1ccc(Cl)cc1` (stereo not given) it was -26.72%; in that of `COC(=O)CC(NC(=O)CCCn1cccn1)c1ccc(Cl)cc1` (stereo not given), -18.57%.
For the compound `Cc1nc(C2CCCN(C(=O)c3c(C)nn4cccnc34)C2)no1` (stereo not given), the INHIBITION was -1.02%.
In the case of `COc1ccccc1-c1cc(NC(=O)CCS(=O)(=O)C2CCCC2)[nH]n1` it was -43.66%.
To `Cc1cc(C)n(-c2ccc(N3CCC4(CC3)OCC(C)O4)nc2)n1` (stereo not given) belongs -11.55%.
In the case of `CN(Cc1noc(C2CC2)n1)C1CCN(CCc2cnn(C)c2)C1` (stereo not given) it was 64.87%; in that of `Cc1nc(=O)c(CC(=O)N2C[C@H]3CC[C@@H](C2)N(CC2CCC2)C3)c[nH]1`, 68.39%; in that of `COCCN(Cc1ccoc1)S(=O)(=O)c1ccc(OC)c(Cl)c1`, 1.04%.
